Here are results for 27 molecules from PubChem BioAssay (NCATS).

The nature of assay [1]: qHTS to identify inhibitors of the type 1 interferon - major histocompatibility complex class I in skeletal muscle: primary screen against the NCATS Mechanism Interrogation Plate v5.0 (MIPE) Libary (AID 1347411). Note: nearly all actives have a fitted effect of over 65% in size. The essentials:
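Immortalized human myoblasts (C25cl48) with HiBit knocked into endogenous HLA-B*08:01 were stimulated with 4 ng/ml IFN-beta and given compounds in 11-point 1:3 titration from 46 uM. After 24 h at 37 C, lytic HiBiT luminescence was read.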

Assay [2] is described as follows: qHTS for Hypoxia signaling pathway (HIF-1) antagonists against the NCATS CANVASS Library (AID 1347374).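 Note: HRE-bla ME-180 cells stimulated with cobalt chloride to stabilize HIF-1alpha; series mostly up to about 38 µM; nearly all actives have a fitted effect of over 60% in size.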 The essentials: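 HRE-bla ME-180 cells in medium with 0.5% dialyzed FBS received compounds (11-point series) plus CoCl2 (60 uM addition stock) for 17 hrs at 37C. Beta-lactamase activity read with CCF4 (405 nm ex, 460/530 nm em); CellTiter-Glo viability measured in same wells.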
Background: Quantitative high-throughput screening tests each substance at several concentrations.

The nature of assay [3]: qHTS for Hypoxia signaling pathway (HIF-1) agonists against the NCATS CANVASS Library (AID 1347375). In outline:
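HRE-bla ME-180 cells (0.5% dialyzed FBS) were pre-incubated 5 hrs at 37C, then exposed to compounds in an 11-point series for 17 hrs. Read-out was CCF4-AM beta-lactamase FRET (460/530 nm emissions), with CellTiter-Glo viability in the same wells.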

The nature of assay [4]: 10-beta competent E. coli microbial cell viability qHTS against the NCATS CANVASS Library (AID 1347376). Note: series mostly up to about 46 µM. In outline:
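10-beta competent E. coli (0.2 OD) were exposed overnight at 37C to compounds in an 11-point series. Viability was read as ATP-dependent BacTiter-Glo luminescence after 20 min at room temperature.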

The nature of assay [5]: DH5-alpha competent E. coli microbial cell viability qHTS against the NCATS CANVASS Library (AID 1347377). To be noted: outcome: dose series up to 91.4 µM unless noted. In outline:
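DH5-alpha E. coli suspension was exposed to an 11-point compound series overnight at 37 °C. Viable cells quantified by ATP luminescence (BacTiter-Glo) after 20 min at room temperature.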

The nature of assay [6]: qHTS for H2AX Agonists against the NCATS CANVASS Library (AID 1347378). The essentials:
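CHO-K1 cells were plated overnight at 37C, then exposed to compounds (concentration series, 0.76% DMSO final) for 3 hr at 37C. Lysates received Eu-cryptate anti-pH2AX (S139) and d2 anti-H2AX antibodies; after 24 hr at room temperature, TR-FRET 665/620 nm ratio was read.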

Assay [7] in a line: qHTS for Inflammasome Signaling Inhibitors: IL-1-beta AlphaLISA screen against the NCATS CANVASS Library (AID 1347379).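 Note: human THP-1 cells primed with LPS then triggered with ATP.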 The conditions noted are these: outcome: dose series up to 57.5 µM. The essentials: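 THP-1 cells pretreated 1 hr with compound (up to 57.5 uM final), then stimulated with LPS (250 ng/mL final) and ATP (1.25 mM final). Secreted IL-1B measured by AlphaLISA after 16 hr; glyburide as positive control.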

The nature of assay [8]: qHTS for Antimalaria activity screened against the NCATS CANVASS Library (AID 1347380). Note: nearly all actives have a fitted effect of over 40% in size. Note: potency is the fitted concentration of half-maximal effect. In outline:
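Red blood cells infected with P. falciparum Dd2 (2.5% hematocrit final, 0.3% parasitemia) were exposed to compounds in an 11-point qHTS series for 72 hr at 37C under 5% O2 and 5% CO2. Lysis buffer with SYBR Green was then added for 18 hr, and fluorescence was read at 485/535 nm.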

A short description of assay [9]: Inflammasome Signaling qHTS Counterscreen: IL-1-beta AlphaLISA counterscreen against the NCATS CANVASS Library (AID 1347381).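 Note: cell-free check with purified IL-1β in medium and no THP-1 cells; series mostly up to about 57 µM.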 In outline: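 Cell-free interference check: compounds added to medium spiked with 4 pg purified IL-1β. Anti-IL-1β acceptor beads (6 ug/mL) with 0.6 nM biotinylated antibody added for 1 h at RT, then streptavidin donor beads (24 ug/mL) for 30 min in the dark. AlphaLISA read at 680/615 nm.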

A short description of assay [10]: Cytotoxicity qHTS for assessment of Hepg2 cells membrane integrity screened against the NCATS CANVASS Library (AID 1347387). In outline: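 HepG2 cells (2000/well) attached overnight, then exposed 5 hr at 37C to compounds in an 11-point series (0.59 nM - 46 uM final). LDH release from damaged membranes read fluorometrically (CytoTox-ONE; 560/590 nm) after 10 min at room temperature.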

A short description of assay [11]: qHTS for Activators of p53 Stress Response Pathway screened against the NCATS CANVASS Library (AID 1347388). In outline: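 Beta-lactamase reporter driven by p53 response elements in HCT-116 cells, read as the 460 nm/530 nm emission ratio after CCF4 loading, following 16 h of exposure to an 11-point series. Cell viability was measured in the same wells by CellTiter-Glo luminescence.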

Assay [12] is described as follows: qHTS assay for small molecule disruptors of mitochondrial membrane potential screened against the NCATS CANVASS Library (AID 1347389). Note: series mostly up to about 46 µM; nearly all actives have a fitted effect of over 60% in size. In outline: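 HepG2 cells (2,000/well) plated overnight, then exposed to compounds in 11-point qHTS series for 1 h at 37C before 30 min Mito-MPS dye; depolarization read as fall in red aggregate (590 nm) to green monomer (535 nm) fluorescence.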

Assay [13] is described as follows: Secretion counterscreen for inhibitors of the SERCaMP assay screened against the NCATS CANVASS Library (AID 1347390).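 Note: light from luciferase secreted into medium read as a measure of general secretion; series mostly up to about 77 µM.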 In outline:
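SH-SY5Y cells expressing constitutively secreted GLuc, 1000 cells/well, attached 4 h at 37C, then exposed to compounds (0.001 - 77 uM, 11-pnt series) for 20 h. Coelenterazine added; luminescence read to flag secretory-pathway interferers.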

The nature of assay [14]: qHTS for activators of dead-cell proteases activity screened against the NCATS CANVASS Library (AID 1347392).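 Note: luminescence from protease leaking out of membrane-damaged cells cleaving impermeant substrate; rising signal means more cytotoxicity.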 The essentials:
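Compounds are pin-transferred onto attached HepG2 cells, giving 11 final concentrations. After 5 h at 37C, AAF-aminoluciferin reagent is added and luminescence is recorded at room temperature.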

Assay [15] can be described thus: qHTS for inhibitors of ER calcium dysfunction: SERCaMP assay screened against the NCATS CANVASS Library (AID 1347393). Note: nearly all actives have a fitted effect of over 40% in size. Note: potency is the fitted concentration of half-maximal effect. The essentials: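 Thapsigargin-induced ER calcium depletion drives GLuc-SERCaMP secretion from SH-SY5Y cells; compounds given 16 h beforehand were scored by lowered coelenterazine luminescence after 4 h challenge.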
Assay [16] can be described thus: Vero-766 cells viability qHTS against the NCATS CANVASS Library: Counterscreen for Zika virus inhibition assay (AID 1347394). Note: series mostly up to about 46 µM; nearly all actives have a fitted effect of over 60% in size. The essentials:
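Uninfected Vero 766 (African green monkey) cells, 1000/well, attached overnight, then exposed 72 h at 37C to compounds (11-point qHTS). Viability read by CellTiter-Glo luminescence; media-only wells served as 100% inhibition.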

Assay [17] in a line: qHTS for inhibitors of Wild type Zika virus screened against the NCATS CANVASS Library (AID 1347396).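 Note: ATP luminescence of surviving cells so rescue from viral cell killing; series mostly up to about 46 µM.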 The essentials:
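Luminescent CellTiter Glo read-out of virus-induced cytotoxicity, 72 h post-infection, in Vero 766 cells. Compounds were tested at 11 concentrations; uninfected, vehicle-treated wells defined 100% inhibition.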

A short description of assay [18]: Viability qHTS for inhibitors of the SERCaMP assay screened against the NCATS CANVASS Library (AID 1347400). Note: series mostly up to about 92 µM; nearly all actives have a fitted effect of over 70% in size. In outline:
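SH-SY5Y-GLuc SERCaMP MJH297-derived cells, 1000/well, plated 4 h, then exposed to compounds in an 11-point qHTS series for 48 h at 37C. Viability read as CellTiter-Glo luminescence.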

A short description of assay [19]: Redox Reaction Profiling qHTS: Assay Interference Panel against the NCATS CANVASS Library (AID 1347401). In outline:
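Cell-free redox surrogate: 5 uM resazurin + 200 uM DTT, 50 mM HEPES pH 7.3/50 mM NaCl; cpds pinned, 11-pt qHTS; Ex525/Em598 read t0 and t=15 min, dark.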

Assay [20] in a line: qHTS for activators of Nrf2/ARE signaling pathway screened against the NCATS CANVASS Library (AID 1347391). Note: nearly all actives have a fitted effect of over 60% in size. Note: potency is the fitted concentration of half-maximal effect. The essentials:
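ARE-bla HepG2 beta-lactamase reporter cells exposed to compounds for 16 h at 37C; CCF4 substrate 2 h, fluorescence at ex 405 nm, em 460/530 nm. Viability by CellTiter-Glo luminescence.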

Results filed as inconclusive are left out. The source made the active and inactive calls. Calls come from the whole dose curve; as a rule, active = well fitted curve in the direction sought with a large enough effect; inconclusive = small, poorly fitted or top-dose-only effect, or another doubt; inactive = no such curve, though single readings can be large; an effect the other way counts as inactive or inconclusive.

As for `CCCCOc1nc(N)c2c(n1)N(Cc1cccc(CN3CCCC3)c1)CC(=O)N2`, in assay [1], the outcome was inactive.

As to `COCCCc1sc(-c2ccccc2)nc1C(=O)Nc1ccccc1-c1nc2cc(CN3CCCC3)cnc2s1`, the molecule was classed as inactive in [1].

In the case of `CCC(CC)CC1(C(=O)Nc2ccccc2SC(=O)C(C)C)CCCCC1`, the molecule was called inactive in assay [1].

As to `N#CN1CCC[C@@H](n2nc(-c3ccc(Oc4ccc(F)cc4F)cc3)c(C(N)=O)c2N)C1`, the outcome in assay [1] was inactive.

For `Cn1cc(-c2c[nH]c3ncnc(N4CCOCC4)c23)cn1`, the result in assay [1] was inactive.

For `COc1ccc2[nH]c(S(=O)Cc3ncc(C)c(OC)c3C)nc2c1` (stereo not drawn), the molecule was called inactive in assay [1].

Regarding `CC(C)c1ccc2c(c1)CCC1[C@](C)(C(=O)O)CCC[C@]21C` (stereo partly drawn), the call in [2], in assay [3], in [4], in assay [5], in [6] and in assay [7] was inactive. The call in assay [9], in assay [10], in [11], in assay [12], in [13] and in assay [14] was inactive. In addition, the molecule was classed as inactive in assay [16], in assay [17], in assay [18] and in assay [19]. For the same molecule, the Potency entry in [8] and in assay [15] was “inactive” each time.

With `O=C(/C=C/C=C/c1ccc2c(c1)OCO2)N1CCCCC1`, the call in assay [4], in assay [5], in assay [6], in assay [7], in assay [9] and in [10] was inactive. Further, the molecule was called inactive in assay [11], in [12], in [14], in assay [16], in assay [17] and in assay [18]. Further, the call in assay [19] and in assay [1] was inactive. Moreover, the Potency entry in [8] and in assay [20] was “inactive” each time. For the same molecule, the Potency in assay [15] was 60.5 µM (active).

As to `COc1cccc2c1c(O)c(C(=O)N(C)c1ccc(C(F)(F)F)cc1)c(=O)n2C`, the molecule was called inactive in assay [1].

As for `O=C(COCC(=O)N1CCN(C(c2ccccc2)c2ccccc2)CC1)Nc1ccc(Cl)cc1C(=O)O`, in [1], the result was inactive.

In the case of `Nc1ncnc2c1C(=O)N(c1ccc(C3CCC(CC(=O)O)CC3)cc1)CCO2` (stereo not drawn), the molecule was classed as inactive in [1].

As to `CNc1nc(C)nc(N[C@H]2CCC[C@@H](C(=O)NCc3ccc(C#N)cc3C(F)(F)F)C2)n1`, in assay [1], the result was inactive.

Take `Cc1nc(-c2cccnc2)sc1C(=O)Nc1ccccc1-c1cn2c(CN3CCOCC3)csc2n1`: the result in assay [1] was inactive.

With `C/C(=C\CC/C(C)=C/CC[C@]1(C)CCc2cc(O)cc(C)c2O1)CC/C=C(\C)C(=O)O`, the call in assay [3], in assay [4], in [6], in assay [7], in assay [9] and in assay [10] was inactive. The molecule was called inactive in [12], in [13], in assay [14], in [18] and in assay [19]. Further, the Potency entry in assay [20] and in assay [15] was “inactive” each time.

With `N#Cc1cccc(-c2c[nH]c3ncnc(N4CCOCC4)c23)c1`, the result in assay [1] was inactive.

With `C[C@@H]1O[C@@H](O[C@@H]2\C=C/C=C\C=C/C=C\C[C@H](C)OC(=O)/C=C\[C@H]3O[C@@H]3C[C@H](O)C[C@]3(O)C[C@@H](O)[C@@H](C(=O)O)[C@H](C2)O3)[C@H](O)[C@H](N)[C@@H]1O`, in assay [1], the molecule was classed as inactive.

On to `CCc1cccc2c3c([nH]c12)[C@@](CC)(CC(=O)O)OCC3`, for which the result in assay [1] was inactive.

On to `Cc1c(F)cc(C(=O)NC2CC2)cc1-c1ccc(C(=O)NCC(C)(C)C)cn1`, for which the molecule was called inactive in [1].

Consider `CC(C)[C@](O)(c1ccc2cc(OC(F)F)c(OC(F)F)cc2c1)c1cn[nH]n1`, for which the molecule was called inactive in assay [1].

Regarding `Cc1ccccc1-n1nc(-c2c(-c3ccc(F)cc3)nn3c2NC[C@@H](CO)C3)ccc1=O`, the result in [1] was inactive.

With `C=C1C[C@@]2(O)O[C@@]3(C[C@H]2C(C)C)[C@@H](C)CC[C@@H]13`, the outcome in [1] was inactive.

As to `Cc1cccc(-c2nn3c(c2-c2ccnc4ccc(C(N)=O)cc24)CCC3)n1`, the call in [1] was inactive.

Regarding `N#Cc1ccc(C2CCCc3cncn32)cc1` (stereo not drawn), the molecule was classed as inactive in assay [1].

For `CC(C)N(CCCNC(=O)Nc1ccc(C(C)(C)C)cc1)C[C@H]1O[C@@H](n2ccc3c(N)ncnc32)[C@H](O)[C@@H]1O`, in [1], the result was inactive.

On to `O=C(O)CC1CCC(c2ccc(-c3ccc(Nc4ccc(C(F)(F)F)nc4)cn3)cc2)CC1` (stereo not drawn), for which, in assay [1], the molecule was classed as inactive.

For `CC(=O)O[C@H]1C[C@@]2(C)[C@@H](CC[C@H]3[C@@]4(C)C=CC(=O)[C@@H](C)[C@@H]4[C@H](OC(C)=O)C(=O)[C@@]32C)/C1=C(\CCC=C(C)C)C(=O)O`, the call in assay [2], in [3], in [4], in [6], in assay [9] and in assay [10] was inactive. Moreover, the result in assay [11], in [12], in assay [13], in [14], in assay [16] and in assay [18] was inactive. Besides, the molecule was classed as inactive in [19]. Moreover, the outcome in [5] was “inactive [at 46.1 µM]”. For the same molecule, the Potency in assay [8] is 10.6 µM (active); in assay [20], 20.9 µM (active); in [15] it was 30.5 µM (active).

Consider `Cc1ncc(Cl)cc1NCc1ccc(C(=O)NC(CC2CCCC2)C(=O)NC2CC2)s1` (stereo not drawn), for which the call in assay [1] was inactive.
